Potency data for 24 compounds are collected here from PubChem BioAssay (Tox21).

Molecules are shown by their SMILES. Values without a mark were called inactive. Inconclusive results are not listed. The source made the active and inactive calls. Unless noted, the call rests on the fitted dose curve; in most records, active means well fitted curve in the direction sought with a large enough effect in the repeat runs; inconclusive means weak or mixed curves; inactive means no such curve, though single readings can be large; an effect the other way counts as inactive or inconclusive.

The nature of assay [1]: qHTS assay to identify small molecule antagonists of the progesterone receptor (PR) signaling pathway - cell viability counter screen (AID 1346798). Further: nearly all actives have a fitted effect of over 50% in size. Further: potency means the concentration at half of the fitted maximal effect. In outline: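 Same-well multiplex: after 16 hr at 37C with compound and R5020 stimulation, HEK293T cells carrying a UAS-bla reporter received LiveBLAzer substrate (2 hr RT), then CellTiter-Glo (30 min RT) for luminescent viability.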

The nature of assay [2]: qHTS assay to identify small molecule agonists of the progesterone receptor (PR) signaling pathway - cell viability counter screen (AID 1346799; calls by dose curve; further: nearly all actives have a fitted effect of over 45% in size; further: potency means the concentration at half of the fitted maximal effect). In outline: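 Counter screen for cytotoxicity: compound-treated PR-UAS-bla HEK293T cells (16 hr, 37C, 5% CO2) were assayed with CellTiter-Glo, luminescence measured after 30 min at room temperature.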
In general terms: qHTS replaces the single test concentration by a dilution series.

The target in assay [3] is Thyrotropin-releasing hormone receptor (Homo sapiens) (UniProt P34981). Put plainly: qHTS assay to identify small molecule antagonists of the thyrotropin-releasing hormone receptor (TRHR) signaling pathway (AID 1346877; active means well fitted inhibition curve with a large enough effect in the repeat runs, not every such curve was filed as active; further: series mostly up to about 51 µM). In outline: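 Cells (TRHR-HEK293) are plated and kept 18 h at 37 °C/5% CO2. A calcium-sensitive dye is added for 2 h, compound follows for 5 min at room temperature, and TRH is then given at 1 nM final.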

Assay [4] shares this target. Put plainly: qHTS assay to identify small molecule agonists of the thyrotropin-releasing hormone receptor (TRHR) signaling pathway (AID 1346891; calls by dose curve;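 further: HEK293 cells expressing TRHR with calcium dye readout; series mostly up to about 58 µM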). In outline:
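Agonist-mode calcium mobilisation screen: TRHR-transfected HEK293 cells cultured overnight (18 h), dye-loaded for 2 h at 37 °C, exposed to compounds, and monitored by fluorescence for 3 min.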

Assay [5] is described as follows: Human pregnane X receptor (PXR) small molecule agonists, qHTS cell viability counter screen (AID 1346977). Further: nearly all actives have a fitted effect of over 50% in size. Further: potency means the concentration at half of the fitted maximal effect. In outline: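 Measures live-cell protease fluorescence (CellTiter-Fluor) in PXR-Luc HepG2 cells treated 24hr with compounds at 37C. Cells had 5hr to attach before pin transfer of DMSO solutions.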
The nature of assay [6]: Caspase-3/7 induction in HepG2 cells by small molecules, qHTS assay (AID 1346978). Further: nearly all actives have a fitted effect of over 15% in size. Further: potency means the concentration at half of the fitted maximal effect. In outline:
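Caspase-3/7 induction was measured by Caspase-Glo 3/7 luminescence (30 min, room temperature) after a 17 hr compound exposure of wild-type HepG2 cells seeded at 2,000 per well and pre-incubated 5 hr.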

Assay [7] can be described thus: qHTS assay to identify small molecule agonists of the TGF-beta/Smad signaling pathway - cell viability counter screen (AID 1346829). Further: nearly all actives have a fitted effect of over 45% in size. Further: potency means the concentration at half of the fitted maximal effect. An outline of the steps:
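Tox21 qHTS format: SBE-bla HEK 293T cells treated with DMSO-dissolved compounds for 5 hr; CellTiter-Glo luminescence after 30 min at room temperature.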

The nature of assay [8]: qHTS assay to identify small molecule agonists of the TGF-beta/Smad signaling pathway (AID 1346859; active means well fitted activation curve with a large enough effect in the signal ratio in the repeat runs, not every such curve was filed as active; the % refers to the signal ratio; further: series mostly up to about 77 µM). An outline of the steps:
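Smad-responsive beta-lactamase reporter cells (HEK 293T) received compounds from DMSO stocks after overnight attachment, were incubated 5 hr, then treated 2 hr with FRET substrate before dual-emission fluorescence measurement (405 nm excitation).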

The nature of assay [9]: qHTS assay to identify small molecule antagonists of the TGF-beta/Smad signaling pathway - cell viability counter screen (AID 1346824). Further: nearly all actives have a fitted effect of over 50% in size. Further: potency means the concentration at half of the fitted maximal effect. In outline: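 Cytotoxicity counter-screen run in the same wells as the beta-lactamase Smad reporter read: CellTiter-Glo luminescence after 30 min at room temperature. HEK 293T SBE-bla cells had 5 hr compound exposure at 37 C with TGF-beta1 (0.25 ng/mL stock).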

Sequence of Thyrotropin-releasing hormone receptor (Homo sapiens) (P34981 whole entry, looked up): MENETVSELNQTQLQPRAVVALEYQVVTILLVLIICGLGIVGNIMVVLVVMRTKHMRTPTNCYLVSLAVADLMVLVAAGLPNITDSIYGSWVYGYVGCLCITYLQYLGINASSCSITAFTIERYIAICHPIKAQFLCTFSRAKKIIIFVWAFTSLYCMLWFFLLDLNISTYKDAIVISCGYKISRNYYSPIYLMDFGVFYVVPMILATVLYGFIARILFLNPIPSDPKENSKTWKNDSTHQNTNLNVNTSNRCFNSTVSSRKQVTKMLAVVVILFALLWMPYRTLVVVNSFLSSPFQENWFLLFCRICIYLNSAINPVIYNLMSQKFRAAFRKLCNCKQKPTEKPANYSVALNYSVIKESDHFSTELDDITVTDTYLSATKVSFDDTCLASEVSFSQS

Turning to `N=C1N=C(N)c2cc3ccccc3cc21`, the Potency was 27.3 µM (active) in assay [1], 27.3 µM (active) in assay [2], 15.8 µM (active) in [5] and 45.8 µM (active) in [6]. Moreover, the Potency result in assay [3] and in assay [4] was “inactive” in each case.
For `CN(C)c1ccc(SC#N)cc1`, the Potency result in assay [1], in assay [2], in assay [7], in [8], in [3] and in [4] was “inactive” throughout. Besides, the Potency result in [5] and in assay [6] was “inactive” in each case.
In the case of `C[C@@H](NCCCc1cccc(C(F)(F)F)c1)c1cccc2ccccc12`, the figures for the Potency in assay [1] and in assay [2] were 26.6 µM (active) and 23.7 µM (active), respectively. In addition, the Potency entry in [3] and in [4] was “inactive” throughout.
`Nc1nc2ccccc2n1Cc1ccc(F)cc1`: the Potency result in assay [1], in [2], in assay [9], in assay [7], in [3] and in assay [4] was “inactive” each time. In addition, the Potency entry in [6] was “inactive”.
With `O=C(c1ccc(F)cc1)C1CCN(CCn2c(=O)[nH]c3ccccc3c2=O)CC1`, the Potency entry in [1], in [2], in [9], in [7], in [5] and in assay [6] was “inactive” throughout.
Consider `O=C(Nc1cccc([N+](=O)[O-])c1)c1cc2ccccc2cc1O`, for which the Potency is 24.3 µM (active) in [1] and 3.86 µM (active) in assay [5]. Moreover, the Potency result in assay [2], in assay [3], in assay [4] and in assay [6] was “inactive” in each case.
As for `COc1ccc(CN2CCN(C(c3ccc(F)cc3)c3ccc(F)cc3)CC2)c(OC)c1OC`, the Potency in assay [1] is 16.8 µM (active); in assay [2] it was 13.3 µM (active); in assay [7], 23.9 µM (active); in assay [5], 26.6 µM (active). In addition, the Potency result in assay [3], in assay [4] and in assay [6] was “inactive” each time.
Turning to `O=C1c2ccccc2Cc2ccccc21`, the Potency result in assay [1], in assay [2], in assay [7], in assay [3], in assay [4] and in assay [5] was “inactive” each time. In addition, the Potency result in [6] was “inactive”.
In the case of `CCCCCCCCn1sc(Cl)c(Cl)c1=O`, the Potency result in assay [1], in assay [2], in [4] and in [6] was “inactive” in each case. Besides, the Potency was 21.9 µM (active) in assay [9] and 34.7 µM (active) in [7].
With `O=C(O)c1cc(O)c2c(c1)C(=O)c1cccc(O)c1C2=O`, the Potency result in assay [1], in assay [2], in assay [9], in [7] and in [6] was “inactive” each time. The Potency in assay [5] was 25.1 µM (active).
As to `O=C1C=CC(=O)N1`, the Potency in assay [1] is 55.9 µM (active); in [2] it was 62.8 µM (active). In addition, the Potency result in assay [3], in assay [4] and in [6] was “inactive” throughout.
Consider `CC(C)n1nc(-c2cc3cc(O)ccc3[nH]2)c2c(N)ncnc21`, for which the Potency result in assay [1], in assay [2], in assay [9], in [7], in [3] and in [4] was “inactive” in each case. In assay [6], the Potency was 29.8 µM (active).
As to `CCOC(=O)c1nc(C(Cl)(Cl)Cl)n(-c2ccc(Cl)cc2Cl)n1`, the results for the Potency in [1], in assay [2] and in [5] were 61.1 µM (active), 61.1 µM (active) and 54.5 µM (active), respectively. Moreover, the Potency entry in [9], in assay [7] and in assay [6] was “inactive” each time.
As for `CCC(CN)=C(c1ccccc1)c1ccccc1`, the Potency entry in [1], in assay [2], in [9], in assay [7], in [3] and in [4] was “inactive” in each case. Besides, in assay [6], the Potency result was “inactive”.
In the case of `C[n+]1ccn(Cc2ccccc2)c1`, the Potency result in assay [1], in [9], in [7], in [8], in assay [3] and in assay [4] was “inactive” in each case. The Potency result in [6] is “inactive”.
With `CC[C@H]1O[C@]2(CC[C@@H]1C)C[C@@H]1C[C@@H](C/C=C(\C)C[C@@H](C)/C=C/C=C3\CO[C@@H]4[C@H](O)C(C)=C[C@@H](C(=O)O1)[C@]34O)O2`, the Potency in assay [1] is 68 µM (active); in assay [9], 54.5 µM (active); in assay [7] it was 54.5 µM (active); in assay [5], 27.1 µM (active); in [6] it was 30.4 µM (active). Also, the Potency result in [3] and in [4] was “inactive” throughout.
Consider `C[C@]12CCC(=O)C=C1CC[C@@H]1[C@@H]2[C@@H](O)C[C@@]2(C)[C@H]1CC[C@]2(O)C(=O)COC(=O)CCC(=O)O`, for which the Potency result in [1], in assay [9], in assay [7], in [3], in assay [4] and in assay [5] was “inactive” in each case. Also, in [6], the Potency result is “inactive”.
As to `CCOC(=O)/C=C(C)/C=C/C=C(C)/C=C/c1c(C)cc(OC)c(C)c1C`, the Potency entry in assay [2], in [9], in assay [7], in assay [5] and in assay [6] was “inactive” throughout.
Regarding `CCN(C(=O)c1cc(C)cc(OC[C@H](C)Nc2ccncc2)c1)C(C)C`, the Potency result in assay [2], in [9], in [7], in [8], in assay [3] and in assay [4] was “inactive” each time. The Potency result in assay [6] is “inactive”.
Regarding `Cc1oc(-c2ccccc2)nc1CCC(=O)c1ccc(CC2SC(=O)NC2=O)cc1` (stereo not drawn), the Potency result in assay [1], in assay [9], in [7], in [3], in assay [4] and in [6] was “inactive” in each case.
Take `Cc1cccc2c1cc1ccc3cccc4ccc2c1c34`: the Potency result in assay [1], in [9], in assay [7], in [3], in [4] and in assay [5] was “inactive” each time. The Potency entry in [6] was “inactive”.
On to `CCCCCCCC[P+](CCCCCCCC)(CCCCCCCC)CCCCCCCC`, for which the Potency in [1] is 15.3 µM (active); in [9] it was 21.7 µM (active); in assay [7], 17.3 µM (active); in assay [5] it was 2.42 µM (active). Besides, the Potency result in [3] and in assay [4] was “inactive” in each case.
Regarding `COc1c(C)c2c(c(O)c1C/C=C(\C)CCC(=O)O)C(=O)OC2`, the Potency in assay [1] is 0.119 µM (active). Further, the Potency result in [9], in assay [7], in [3], in [4], in assay [5] and in assay [6] was “inactive” throughout.
For the compound `Cn1cc(C(=O)[C@@H]2CCc3nc[nH]c3C2)c2ccccc21`, in assay [1], the Potency was 23.7 µM (active). Also, the Potency entry in assay [9], in assay [7], in assay [3], in assay [4] and in assay [6] was “inactive” throughout.
